Values quoted from earlier work as cited in PubChem BioAssay AID977608.
The campaign covered roughly 4,300 compounds. About 4,300 (100%) were called active. Cut-off not given; nearly all actives show IC50 up to about 1400 µM. The set was probably picked from earlier hits. The list shows a part of the results.

Test: literature IC50 values for PDB complexes, PDB-derived complexes (AID 977608)
Conditions: PDB protein-ligand complexes

## Cc1noc(C)c1-c1ccc2c(Nc3ccccc3C(C)(C)C)c(C(=O)O)cnc2c1
protein: BROMODOMAIN-CONTAINING PROTEIN 4, PDB entry 4bw1
  IC50: 1.26 µM (active)

## CCc1cc(Sc2ncc(C(=O)O)[nH]2)nc([C@H]2CCCC[C@@H]2C(=O)NCc2ccc(Cl)c(Cl)c2)n1
protein: Phosphopantetheine adenylyltransferase, PDB entry 4nah
  IC50: 0.49 µM (active)

## CCc1cc(-c2nc(O)c(C(N)=O)c(=O)[nH]2)nc([C@H]2CCCC[C@@H]2C(=O)NCc2ccc(Cl)c(Cl)c2)n1
protein: Phosphopantetheine adenylyltransferase, PDB entry 4nau
  IC50: 0.00087 µM (active)

## COc1cc(OC)nc(C2CCCCC2C(=O)NCc2ccc(Cl)c(Cl)c2)n1 (stereo not given)
protein: Phosphopantetheine adenylyltransferase, PDB entry 4nat
  IC50: 0.33 µM (active)

## N[C@@H](C(=O)O)[C@H](O)[C@@]1(C(=O)O)CC[C@H](C[C@H](NC(=O)c2cc(Cl)c(O)c(Cl)c2)C(=O)O)N1
protein: Glutamate receptor 2, PDB entry 4gxs
  IC50: 100 µM (active)

## OS(O)(O)c1cc(N=C=S)ccc1/C=C/c1ccc(N=C=S)cc1S(O)(O)O
protein: human soluble Adenylyl Cyclase TYPE 10, PDB entry 4clz
  IC50: 43 µM (active)

## O=C(NCCCNCc1cc(Cl)cc(Cl)c1)Nc1ccccc1O
protein: Trypanosoma brucei methionyl-tRNA synthetase, PDB entry 4mw0
  IC50: 0.039 µM (active)

## CC[C@H](C)[C@H](NC(=O)[C@H](CC(N)=O)NC(=O)[C@H](Cc1ccccc1)NC(=O)[C@H](Cc1c[nH]c2ccccc12)NC(=O)[C@H](CC(N)=O)NC(C)=O)C(=O)N[C@H](C(=O)N[C@@H](CC(N)=O)C(=O)N[C@]1(C)CCCCCC[C@@](C)(C(=O)N[C@H](C(=O)N[C@@H](CCCCN)C(=O)N[C@@H](CCCCN)C(=O)N[C@@H](CCCCN)C(=O)N[C@@H](CCCCN)C(=O)O)[C@@H](C)CC)NC(=O)[C@H](Cc2c[nH]c3ccccc23)NC(=O)[C@H](CC(C)C)NC1=O)[C@@H](C)O
protein: HIV-1 neutralizing antibody 4E10 Fab, PDB entry 4nhc
  IC50: 0.046 µM (active)

## CC[C@H](C)[C@H](NC(=O)[C@H](CC(N)=O)NC(=O)[C@H](Cc1ccccc1)NC(=O)[C@H](Cc1c[nH]c2ccccc12)NC(=O)[C@H](CC(N)=O)NC(C)=O)C(=O)N[C@H](C(=O)N[C@@H](CC(N)=O)C(=O)N[C@]1(C)CCCCCC[C@@](C)(C(=O)N[C@H](C(=O)N[C@@H](CCNC(=O)CNC(=O)[C@@H](N)CO[P+](O)(O)O)C(=O)N[C@@H](CCCCN)C(=O)N[C@@H](CCCCN)C(=O)N[C@@H](CCCCN)C(=O)O)[C@@H](C)CC)NC(=O)[C@H](Cc2c[nH]c3ccccc23)NC(=O)[C@H](CC(C)C)NC1=O)[C@@H](C)O
protein: HIV-1 neutralizing antibody 4E10 Fab, PDB entry 4ngh
  IC50: 0.03 µM (active)

## Cn1ncnc1[C@H]1c2n[nH]c(=O)c3cc(F)cc(c23)N[C@@H]1c1ccc(F)cc1
protein: Poly [ADP-ribose] polymerase 1 PARP1, PDB entry 4pjt
  IC50: 0.00057 µM (active)

## NC(=O)c1sc(Nc2ccccc2)nc1N
protein: Cyclin-dependent kinase 2, PDB entry 3rzb
  IC50: 100 µM (active)

## Nc1nc(Nc2cccc(S(N)(=O)=O)c2)sc1C(=O)c1ccccc1
protein: Cyclin-dependent kinase 2, PDB entry 3rni
  IC50: 6.7 µM (active)

## CS(=O)(=O)c1ccc(C(=O)Nc2cccc(-c3cn4ccnc4c(Nc4ccc(C(=O)N5CCOCC5)cc4)n3)c2)cc1
protein: Tyrosine-protein kinase BTK, PDB entry 4ot6
  IC50: 1.2 µM (active)

## O=C(Nc1ccc2[nH]nc(-c3ccncc3)c2c1)[C@@H]1CCN(CC(=O)N2CCN(c3ccc(-c4ncccn4)cc3)CC2)C1
protein: Haspin, PDB entry 4qtc
  IC50: 0.398 µM (active)
protein: Mitogen-activated protein kinase 8 JNK1, PDB entry 4qtd
  IC50: 1.08 µM (active)

## O=C1NC(=Nc2ccccc2)N=C1Cc1ccc2c(c1)OCO2
protein: Serine/threonine-protein kinase pim-1, PDB entry 4gw8
  IC50: 0.88 µM (active)

## C/C=C\CCC[C@H](C(=O)N1CCC[C@H]1C(=O)OC)N(C)C(=O)[C@H](C)NC(=O)[C@H](CC(C)C)NC(=O)C[C@H](O)[C@H](Cc1ccccc1)NC(=O)c1cc(NS(C)(=O)=O)cc(C(=O)N[C@H](C)c2ccccc2)c1
protein: Beta-secretase 1 (K75A,E77A mutation), PDB entry 4dvf
  IC50: 0.128 µM (active)

## O=C(O)c1cc2ccccc2o1
protein: Adenylate cyclase type 10 hsolAC, PDB entry 4oyp
  IC50: 1000 µM (active)

## CCc1nc(N)nc(N)c1-c1ccc2c(c1)N(CCNC(C)=O)C(=O)C(C)(C)O2
protein: human Renin, PDB entry 2g1r
  IC50: 0.02 µM (active)

## C[C@H](N[C@@H](CCc1ccccc1)C(=O)O)C(=O)N1CC=C[C@H]1C(=O)O
protein: HUMAN TESTICULAR ANGIOTENSIN I-CONVERTING ENZYME, PDB entry 1uze
  IC50: 0.00127 µM (active)

## NC[C@@](O)(c1ccc(Cl)cc1)c1ccc(-c2cn[nH]c2)cc1
protein: CAMP-DEPENDENT PROTEIN KINASE CATALYTIC SUBUNIT ALPHA, PDB entry 4axa
  IC50: 0.01 µM (active)

## NC1NC(=O)c2[nH]cnc2N1 (stereo not given)
protein: human Purine nucleoside phosphorylase, PDB entry 1v2h
  IC50: 5 µM (active)

## CO[C@@H]([C@@H]1OC(C(=O)O)=C[C@H](NC(N)N)[C@H]1NC(C)=O)[C@H](O)CO
protein: Neuraminidase, PDB entry 4hzw
  IC50: 0.00131 µM (active)

## CO[C@@H]([C@@H]1O[C@H](C(=O)O)C[C@H](NC(N)N)[C@H]1NC(C)=O)[C@H](O)CO
protein: Neuraminidase, PDB entry 4mwu
  IC50: 0.00324 µM (active)
protein: Neuraminidase, PDB entry 4mwy
  IC50: 0.0896 µM (active)

## CC(=O)N[C@H]1[C@H]([C@H](O)[C@H](O)CO)O[C@@H](C(=O)O)C[C@@H]1NC(N)N
protein: Neuraminidase, PDB entry 4mwr
  IC50: 0.00041 µM (active)
protein: Neuraminidase, PDB entry 4mwx
  IC50: 0.0757 µM (active)

## CC(C)[C@H](NC(=O)CCc1ccccc1)[P+](O)(O)C[C@@H](CCCCCN)C(=O)O
protein: Carboxypeptidase B, PDB entry 3wc7
  IC50: 0.0055 µM (active)

## Nc1[nH]c2c(=O)n3cnc2[n+]1[C@@H]1O[C@H](CO[P+](O)(O)O[P+](O)(O)OC[C@H]2O[C@@H]3[C@H](O)[C@@H]2O)[C@@H](O)[C@H]1O
protein: ADP-ribosyl cyclase 1, PDB entry 3u4h
  IC50: 56 µM (active)

## Nc1c2ncn3c2nc[n+]1[C@@H]1C[C@H](CO[P+](O)(O)O[P+](O)(O)OC[C@H]2O[C@@H]3[C@H](O)[C@@H]2O)[C@@H](O)[C@H]1O
protein: ADP-ribosyl cyclase 1, PDB entry 3u4i
  IC50: 129 µM (active)
